From PubChem BioAssay (NCI) come the findings set out here.

The structures appear in SMILES notation. The panel holds about 83,000 compounds, 20% with a hit somewhere; the sample as a whole holds those more often.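 Testing used 96-well plates and a 48-hour single-concentration exposure. Example: -40 means 40% of the starting cells died.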 Values without a mark were called inactive. Active and inactive are the calls of the source.

This assay has as its system CAKI-1 renal. Briefly: NCI-60 one-dose screen, 48 h (100 = growth as untreated, 0 = no growth, -100 = all killed). The following applies: 10 µM unless noted. On the procedure:
Growth inhibition of the CAKI-1 human tumor cell line is measured as a screen for anti-cancer activity. Cells are grown in 96 well plates and exposed to the test compound for 48 hours. Compounds are tested at a single concentration, which is 10^-5 M for most compounds. The reported endpoint is percent growth (GI% or GIPRCNT), where numbers from 0 - 100% represent growth inhibition, and numbers from -100% - 0 represent cell death. For example, a value of 40 represents 60% growth inhibition. A value of 0 means no net growth occurred over the course of the experiment. A value of -40 indicates 40% of cells at the beginning of the experiment died by the end of the experiment. A value of -100 means all cells are dead at the end of the experiment.
NCI-60 Human Tumor Cell Lines Screen was performed using the standard one-dose NCI protocol, which is described in more detail at https://dtp.cancer.gov/discovery_development/nci-60/default.htm.
Compounds with GIPRCNT values below 10 were considered active. Activity score was based on GIPRCNT using the following formula: […]
Score is 0 for GIPRCNT values of 100 or above, 50 for GIPRCNT values of 0, and 100 for GIPRCNT values of -100.
For `C#CC[C@@H]1C[C@]2(C)[C@H]3CC[C@@H]4[C@H]5C(C(=C)C)CC[C@]5(C(=O)NCCCCN)CC[C@@]4(C)[C@]3(C)CC[C@H]2C(C)(C)[C@H]1OC(C)=O` (stereo not given in full), the growth is -98.8% (active).

Regarding `COc1ccc(-c2nc(-c3cc(OC)cc(OC)c3)[nH]c2-c2ccc(OC)cc2)cc1`, the growth is 44.5%.

With `O=C1c2ccccc2C2N1CCC1CCc3ccccc3N12` (stereo not given), the growth is 88.4%.

Turning to `CC1=NC(c2ccc(Cl)cc2)C2=C(N1)/C(=C/c1ccc(Cl)cc1)CCC2` (stereo not given), the growth is 94.7%.

Turning to `CC(C)c1ccc(Cn2ccc3c4c(N)nc(NC5CC5)nc4ccc32)cc1`, the growth was -98.6% (active).

For `Clc1ccc(-c2nc(Br)cn3ccnc23)cc1`, the growth was 73%.

Consider `CC(CN1CCN(CCOCCO)CC1)CN1c2ccccc2Sc2ccc(Cl)cc21` (stereo not given), for which the growth is 69.4%.

For `O=C1Cc2c([nH]c3ccc([N+](=O)[O-])cc23)-c2ccccc2N1`, the growth is 16.4%.

Consider `Nc1cccc(S(=O)(=O)c2cccc(N)c2)c1`, for which the growth is 98.4%.

Turning to `CCN(CC)CCCC(C)Nc1cnc(C(=O)Nc2cc(C)cc3cccnc23)cn1` (stereo not given), the growth was 93.4%.

Take `C=C(CN1CC=CCC1)[C@@H]1CC[C@]2(C(=O)OC)CC[C@]3(C)[C@H](CC[C@@H]4[C@@]5(C)CC[C@H](OC(C)=O)C(C)(C)[C@@H]5CC[C@]43C)[C@@H]12`: the growth is 81.2%.

On to `COCCCNCC(=O)Nc1c(C)cccc1C`, for which the growth is 105%.

Consider `Cc1ccc(C2CC(c3cccs3)=NN2c2ccc(S(N)(=O)=O)cc2)s1` (stereo not given), for which the growth is 86.7%.

`CCC1CCc2nc3sc(C(=O)Nc4cccc(F)c4)c(N)c3cc2C1` (stereo not given): the growth was 57.9%.

Turning to `Cc1ccc(N2C3c4ccccc4N(S(=O)(=O)c4ccc(C)cc4)C2c2ccccc2N3S(=O)(=O)c2ccc(C)cc2)cc1`, the growth is 100%.

Regarding `COc1cc(C2CC(c3ccc(Cl)cc3)=NN2C=O)ccc1OS(=O)(=O)c1ccc(C)cc1` (stereo not given), the growth was 81.4%.

On to `Nc1nc(N)c2c(n1)NC(c1sc(Cl)nc1Cl)CC(c1ccccc1)=N2` (stereo not given), for which the growth was 44.8%.

On to `Cc1cc(C)cc(Nc2cc(C)nc3nc(C(F)(F)F)nn23)c1`, for which the growth was 12.4%.

Take `CCCC(CCC)NCC(O)c1cc(-c2ccc(C(F)(F)F)cc2)nc(C(F)(F)F)c1` (stereo not given): the growth is -28.1% (active).

As to `O=C1c2ccccc2C(=O)c2c1oc1ccc3ccccc3c21`, the growth is 90.3%.

As for `Fc1ccc2nc(-c3ccc(-c4noc(-c5ccc(Cl)cc5)n4)cc3)[nH]c2c1`, the growth is 102%.

With `CN1CCN(Cc2ccc(NC(=O)c3cncc(C#Cc4ncc5ccccn45)c3)cc2C(F)(F)F)CC1`, the growth is 1.78% (active).

`O=C(Nc1cccc(Cl)c1)Nc1cc(C(F)(F)F)ccc1Cl`: the growth is 9.58% (active).

Regarding `CCN(CC)Cc1cc(Nc2nc(NC3CCC(N(C)C)CC3)c3ccccc3n2)ccc1OC` (stereo not given), the growth was 102%.

Consider `C=C(C)C1CCC2(C(=O)O)CCC3(C)C(CCC4C5(C)CCC(O)C(C)(C)C5CCC43C)C12` (stereo not given), for which the growth was -5.47% (active).

Consider `COc1c(C(=O)/C=C/c2ccc(C)o2)c(O)cc2occc12`, for which the growth was 74.2%.

As to `Fc1cnccc1-c1nc2ccc3[nH]ncc3c2c2c1CCCC2`, the growth was -4.24% (active).

As to `CC(=O)c1nn(-c2ccccc2)/c(=N\N=C\c2coc3ccc(F)cc3c2=O)s1`, the growth is 82.3%.

Turning to `O=C1Nc2ccccc2/C1=C/c1c[nH]c2ccccc12`, the growth was 42.8%.

Take `CC(=O)N1N=C(c2ccc(C)cc2)CC1c1cn(-c2ccccc2)nc1-c1cccc(Nc2ccnc3cc(Cl)ccc23)c1` (stereo not given): the growth is 101%.

Take `COc1cc2c(cc1C)NC(=O)/C2=C\c1c[nH]c2ccccc12`: the growth was 10.6%.

On to `COc1ccc(-c2oc(=O)ccc2-c2cc(OC)c(OC)c(OC)c2)cc1F`, for which the growth is 52.9%.

For `N#Cc1nc(-c2cccc(Br)c2)cc(-c2ccc(Nc3nc(N4CCCCC4)nc(N4CCCCC4)n3)cc2)c1N`, the growth is -75.5% (active).

As for `Nc1nc(N)c2cc(Sc3ccc(Cl)cc3)ccc2n1`, the growth is 13.5%.

On to `Clc1ccc(Nc2ncnc3c2sc2ncccc23)cc1`, for which the growth is 15.3%.

For the compound `CC1(C)C(N(O)C(=O)Nc2ccc(Cl)cc2)N(c2ccc(Cl)cc2)C(=O)N1CC(=O)N/N=C/C=C/c1ccc([N+](=O)[O-])o1` (stereo not given), the growth is 68%.

Turning to `COc1ccc2nc(C)cc(Nc3ccccc3O)c2c1`, the growth was -0.0846% (active).

Consider `COc1cccc(/C=N/N=C(N)N)c1`, for which the growth is 104%.

With `CCc1ccc(Nc2ncnc3c2cnn3-c2cccc(Br)c2)cc1`, the growth is 89.3%.

Take `OC(c1cc2c(Cl)cc(Cl)cc2c2cc(C(F)(F)F)ccc12)C1CCCCN1` (stereo not given): the growth was -62.5% (active).
